“And” between values parts separate entries of the source, which are not always exact repeats. Equal values may be shown once. The panel holds about 79,000 compounds, 15% with a hit somewhere; the sample as a whole holds those more often. The source made the active and inactive calls. Cut-off read from the data, not from the text of the source: active = growth inhibition above about 70%; inactive = the rest.
How the values were obtained:
[1] = NCI Yeast Anticancer Drug Screen. Data for the rad52 strain (AID 147);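 note: 0% = growth of vehicle-treated control cultures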; settings: S. cerevisiae rad52 mutant growth inhibition, hits give high values
Method in brief: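 The repair-mutant yeast strain was incubated with compounds, then growth was read and inhibition derived relative to vehicle.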

[2] = NCI Yeast Anticancer Drug Screen. Data for the wt1 strain (AID 149);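 note: 0% = growth of vehicle-treated wt1 cultures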; settings: S. cerevisiae wt1 strain (SPY 50644) growth inhibition, hits give high values
Method in brief: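 Measured: growth of wt1 yeast under compound versus vehicle treatment, reported as inhibition.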

[3] = NCI Yeast Anticancer Drug Screen. Data for the rad50EPP+ strain (AID 151);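 note: 0% = growth of vehicle-treated control cultures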; settings: S. cerevisiae rad50 mutant strain, hits give high values
Method in brief: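 Vehicle-normalised growth inhibition; rad50EPP+ yeast strain, altered in DNA damage repair, compound-treated.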

[4] = NCI Yeast Anticancer Drug Screen. Data for the rad50 strain (AID 155);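 note: 0% = growth of vehicle-only cultures of the same strain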; settings: S. cerevisiae rad50 strain growth inhibition, hits give high values
Method in brief: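 Growth of the mutant yeast was measured after compound exposure and referenced to vehicle-treated cultures.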

[5] = NCI Yeast Anticancer Drug Screen. Data for the mec2-1 strain (AID 157); settings: S. cerevisiae mec2-1 strain, hits give high values
Method in brief: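 Mutant yeast (mec2-1) grown with compound; growth inhibition relative to vehicle control reported.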

[6] = NCI Yeast Anticancer Drug Screen. Data for the rad14 strain (AID 159);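 note: 0% = growth of vehicle-treated control cultures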; settings: S. cerevisiae rad14 strain growth inhibition, hits give high values
Method in brief: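 Here, inhibition of yeast growth was measured after compound exposure, using a strain with a genetic defect in DNA damage repair and vehicle-treated cultures as the reference.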

[7] = NCI Yeast Anticancer Drug Screen. Data for the sgs1 mgt1 strain (AID 161);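 note: 0% = growth of cultures given vehicle only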; settings: S. cerevisiae sgs1 mgt1 strain, hits give high values
Method in brief: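 This yeast growth screen uses a strain with defined DNA-repair lesions; compound-treated growth is compared with vehicle-treated growth.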

[8] = NCI Yeast Anticancer Drug Screen. Data for the CLN2oe strain (AID 163);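 note: 0% = growth of vehicle-only control cultures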; settings: S. cerevisiae CLN2oe strain, hits give high values
Method in brief: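 Compounds are applied to yeast harbouring a defined cell-cycle control change; reduced growth compared with vehicle-treated controls gives the value.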

[9] = NCI Yeast Anticancer Drug Screen. Data for the cln2 rad14 strain (AID 165);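 note: 0% = growth equal to vehicle treated cultures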; settings: S. cerevisiae cln2 rad14 strain, hits give high values
Method in brief: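 Readout is yeast growth inhibition versus vehicle-treated controls, using a strain with cln2 and rad14 alterations exposed to compound.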

[10] = NCI Yeast Anticancer Drug Screen. Data for the bub3 strain (AID 167); settings: S. cerevisiae bub3 mutant strain, hits give high values
Method in brief: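 Whole-cell yeast assay. The mutant strain was incubated with compounds, and growth inhibition was determined by comparison with vehicle-treated cells.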

[11] = NCI Yeast Anticancer Drug Screen. Data for the wt2 strain (AID 169);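 note: 0% = growth of vehicle-treated yeast cultures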; settings: S. cerevisiae wt2 strain growth inhibition, hits give high values
Method in brief: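 Against vehicle-treated controls, the growth of yeast exposed to each compound was compared, and the inhibition was recorded.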

[12] = NCI Yeast Anticancer Drug Screen. Data for the sgs1 strain (AID 173);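 note: 0% = growth of vehicle-only control cultures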; settings: S. cerevisiae sgs1 mutant, hits give high values
Method in brief: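 Each compound was added to cultures of the altered yeast strain. Growth was recorded, and inhibition was derived by comparison with vehicle controls.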

[13] = NCI Yeast Anticancer Drug Screen. Data for the mlh1 rad18 strain (AID 175); settings: S. cerevisiae mlh1 rad18 strain growth inhibition, hits give high values
Method in brief: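 Genetically defined yeast (DNA repair-deficient) exposed to compounds; growth inhibition determined relative to vehicle.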

[14] = NCI Yeast Anticancer Drug Screen. Data for the rad18 strain (AID 177); settings: S. cerevisiae rad18 mutant growth inhibition, hits give high values
Method in brief: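 Vehicle-treated cultures served as the baseline for scoring compound-induced growth inhibition in DNA-repair-mutant yeast.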

[15] = at 5.0 µM (retest, dose inferred, filed as 0.5)
[16] = at 50.0 µM (retest, dose inferred, filed as 5.0)

Measured: growth inhibition

CCc1nc(N)nc(N)c1-c1ccc(NCCCCCCN)c([N+](=O)[O-])c1
active: [4]; at 50.0 µM 86% | [5]; at 50.0 µM 95.6% | [7]; at 50.0 µM 92.7% | [9]; [16] 83% | [9]; at 50.0 µM 96.2% | [10]; at 50.0 µM 93.5% | [13]; at 50.0 µM 97.2%
inactive: [1]; at 1.2 µM -3% | [1]; at 3.7 µM 0% | [1]; at 11.0 µM 2% | [1]; at 33.0 µM 11% | [1]; at 100.0 µM 32% | [2]; at 1.2 µM -1% | [2]; at 3.7 µM -1% | [2]; at 11.0 µM -1% | [2]; at 33.0 µM -3% | [2]; at 100.0 µM -4% | [3]; at 1.2 µM -6% | [3]; at 3.7 µM -3% | [3]; at 11.0 µM -3% | [3]; at 33.0 µM 1% | [3]; at 100.0 µM 17% | [4]; at 1.2 µM 0% | [4]; at 3.7 µM -2% | [4]; [15] -16% | [4]; at 11.0 µM 11% | [4]; at 33.0 µM 17% | [4]; [16] -4% | [4]; at 100.0 µM 42% | [5]; at 1.2 µM -1% | [5]; at 3.7 µM -4% | [5]; [15] 4% | [5]; at 11.0 µM -4% | [5]; at 33.0 µM -4% | [5]; [16] -10% | [5]; at 100.0 µM 11% | [6]; at 1.2 µM 4% | [6]; at 3.7 µM -4% | [6]; at 11.0 µM -3% | [6]; at 33.0 µM -13% | [6]; at 100.0 µM 0% | [7]; [15] -22% | [7]; [16] -16% | [8]; at 1.2 µM -3% | [8]; at 3.7 µM 1% | [8]; at 11.0 µM -5% | [8]; at 33.0 µM 0% | [8]; at 100.0 µM -5% | [9]; [15] -19% | [10]; at 1.2 µM -7% | [10]; at 3.7 µM -4% | [10]; [15] 11% | [10]; at 11.0 µM 9% | [10]; at 33.0 µM 17% | [10]; [16] -16% | [10]; at 100.0 µM -2% | [11]; at 1.2 µM -1% | [11]; at 3.7 µM 0% | [11]; at 11.0 µM -2% | [11]; at 33.0 µM -3% | [11]; at 100.0 µM -4% | [12]; at 1.2 µM -3% | [12]; at 3.7 µM -2% | [12]; at 11.0 µM -3% | [12]; at 33.0 µM -5% | [12]; at 100.0 µM -3% | [13]; [15] -27% | [13]; [16] -34% | [14]; at 1.2 µM -4% | [14]; at 3.7 µM -6% | [14]; at 11.0 µM -5% | [14]; at 33.0 µM -17% | [14]; at 100.0 µM -23%

CC(=O)C1=C(O)C2(C)c3c(O)c(C)c(O)c(C(C)=O)c3OC2(Sc2ccccc2)CC1=O (stereo unspecified)
active: [1]; at 100.0 µM 86% | [2]; at 100.0 µM 89% | [4]; [16] 85% | [4]; at 100.0 µM 83% | [5]; [16] 93% | [5]; at 100.0 µM 84% | [6]; at 100.0 µM 85% | [7]; [16] 91% | [8]; at 100.0 µM 85% | [9]; [16] 94% | [10]; [16] 91% | [10]; at 100.0 µM 86% | [11]; at 100.0 µM 89% | [12]; at 100.0 µM 85% | [13]; [16] 89% | [14]; at 100.0 µM 82%
inactive: [1]; at 1.2 µM 24% | [1]; at 3.7 µM 43% | [1]; at 11.0 µM 54% | [1]; at 33.0 µM 58% | [2]; at 1.2 µM 21% | [2]; at 3.7 µM 51% | [2]; at 11.0 µM 55% | [2]; at 33.0 µM 66% | [3]; at 1.2 µM 23% | [3]; at 3.7 µM 18% | [3]; at 11.0 µM 30% | [3]; at 33.0 µM 33% | [3]; at 100.0 µM 52% | [4]; at 1.2 µM 20% | [4]; at 3.7 µM 20% | [4]; [15] -15% | [4]; at 11.0 µM 36% | [4]; at 33.0 µM 53% | [4]; at 50.0 µM 63% and 7.1% | [5]; at 1.2 µM 4% | [5]; at 3.7 µM 24% | [5]; [15] 22% | [5]; at 11.0 µM 43% | [5]; at 33.0 µM 54% | [5]; at 50.0 µM 68.6% and -7.9% | [6]; at 1.2 µM 0% | [6]; at 3.7 µM 5% | [6]; at 11.0 µM 17% | [6]; at 33.0 µM 30% | [7]; [15] 9% | [7]; at 50.0 µM 48.1% and 0.4% | [8]; at 1.2 µM -1% | [8]; at 3.7 µM 34% | [8]; at 11.0 µM 44% | [8]; at 33.0 µM 52% | [9]; [15] 50% | [9]; at 50.0 µM 68.8% and 4.6% | [10]; at 1.2 µM 12% | [10]; at 3.7 µM 40% | [10]; [15] 36% | [10]; at 11.0 µM 42% | [10]; at 33.0 µM 51% | [10]; at 50.0 µM 59.5% and -0.65% | [11]; at 1.2 µM 10% | [11]; at 3.7 µM 34% | [11]; at 11.0 µM 41% | [11]; at 33.0 µM 54% | [12]; at 1.2 µM 20% | [12]; at 3.7 µM 35% | [12]; at 11.0 µM 48% | [12]; at 33.0 µM 55% | [13]; [15] 14% | [13]; at 50.0 µM 61.6% and 6.3% | [14]; at 1.2 µM 18% | [14]; at 3.7 µM 39% | [14]; at 11.0 µM 31% | [14]; at 33.0 µM 47%

Reference: PubChem BioAssay (NCI)
